In PubChem BioAssay AID588456 (National Center for Advancing Translational Sciences (NCATS), 2011):
Screen size: about 390,000 compounds; about 55 (0.01%) were called active. Only a sample is shown. A number with no mark means an inactive call. The call rests on the fitted dose curve; in most records, active means well fitted inhibition curve with a large enough effect; inconclusive means small, poorly fitted or top-dose-only effect; inactive means no such curve, though single readings can be large or run the other way.

target: Thioredoxin reductase 1, cytoplasmic (Rattus norvegicus) (UniProt O89049); test: qHTS Assay for Substrates of Mammalian Selenoprotein Thioredoxin Reductase 1 (TrxR1): qHTS; conditions: purified TrxR1 substrate turnover, NADPH consumption readout; series mostly up to 114 µM; activity change, negative = substrate turnover: at the top concentration; further: nearly all actives have a fitted effect of over 50% in size
Sequence (O89049 whole entry, looked up): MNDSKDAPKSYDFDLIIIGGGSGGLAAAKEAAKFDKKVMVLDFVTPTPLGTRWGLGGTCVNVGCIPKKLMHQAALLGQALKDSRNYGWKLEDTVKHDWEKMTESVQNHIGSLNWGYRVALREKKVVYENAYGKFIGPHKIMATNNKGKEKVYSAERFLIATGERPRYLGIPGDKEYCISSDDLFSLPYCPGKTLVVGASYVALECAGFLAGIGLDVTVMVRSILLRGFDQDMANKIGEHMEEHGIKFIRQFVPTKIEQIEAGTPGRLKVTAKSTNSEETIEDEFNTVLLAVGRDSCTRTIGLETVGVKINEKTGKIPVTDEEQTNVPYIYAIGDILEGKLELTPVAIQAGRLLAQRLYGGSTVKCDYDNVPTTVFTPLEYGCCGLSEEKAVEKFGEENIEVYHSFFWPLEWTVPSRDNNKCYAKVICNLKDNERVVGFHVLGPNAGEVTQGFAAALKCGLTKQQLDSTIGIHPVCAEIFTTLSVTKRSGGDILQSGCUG
From the text: The selenoprotein thioredoxin reductase (TrxR; EC 1.8.1.9) is a FAD containing homodimeric pyridine nucleotide-disulfide oxidoreductase with many cellular roles. Together with NADPH and its prime substrate thioredoxin (Trx), the enzyme forms the core of the Trx system. The mammalian Trx system exerts a wide spectrum of functions including redox regulation, antioxidant defense, regulation of transcription factors as well as support of cell growth and replication. Many of these functions involve the reduction of Trx, which may subsequently reduce a number of different substrates including ribonucleotide reductase, peroxiredoxins or NFkB. Mammalian TrxR itself also has a broad substrate specificity, reducing both protein and non-protein substrates, including low molecular weight compounds such as dehydroascorbate, lipoic acid, ubiquinone, and juglone. In addition, several drugs in clinical use for anticancer treatment are indeed known to target TrxR1.
This BioAssay is a validation of an NADPH fluorescence-based, dual-purpose qHTS rTrxR1 assay designed to find potential inhibitors and substrates of rTrxR1. For this particular BioAssay, actives are potential substrate. See related BioAssay for inhibition data deposition.
NIH Molecular Libraries Probe Production Network [MLPCN]
NIH Chemical Genomics Center [NCGC]
Assay Provider: Elias Arner, Karolinska Institute
Assay protocol: 2 uL of reagents (buffer in column 4 as negative control and 90 nM rTrxR1 in columns 1-3 and 5-48) were dispensed into Greiner black solid-bottom 1,536-well assay plates, followed by 1 uL of NADPH (400 uM final concentration) to each well. The plates were centrifuged at 1000 rpm for 15 seconds and subsequently incubated for 5 min at room temperature (~22 deg C) to allow for rTrxR1 reduction. Compounds (23 nL) were then transferred via Kalypsys pin tool equipped with 1536-pin array (10 nL slotted pins, V&P Scientific, San Diego, CA). In addition, a duplicate 2-fold serial dilution of the control compounds auranofin, a known gold-based TrxR1 inhibitor, and juglone (5-hydroxy-1,4-naphthoquinone), a natural TrxR1 substrate, were pin-transferred to columns 2 and 3, respectively. After incubation for 15 min at room temperature (~22 deg C), 1 uL of selenite (400 uM final concentration) were dispensed to each well. The plate was immediately transferred to a ViewLux high-throughput CCD imager (PerkinElmer), wherein kinetic measurements of NADPH fluorescence (Ex 340 nm, Em 450 nm) were acquired (8 minute kinetic read, see Table 1). Read 1 was utilized to assess the capacity of a compound to serve as an rTrxR1 substrate, i.e. a decrease in NADPH fluorescence compared to the no-compound background is an indication of a substrate behavior for that particular compound. For inhibitory activity of a compound, delta values, computed as the difference in fluorescence intensity between the first and last reads of an 8-minute time kinetic window, were used. All reagents were diluted in an assay buffer consisting of 50 mM Tris-HCl, pH 7.5, 2 mM EDTA, and 0.01% Tween-20.
Throughout the screen, reagent bottle and all liquid lines were made light-tight to minimize reagent degradation. All screening operations were performed on a fully integrated robotic system (Kalypsys, San Diego, CA) containing one RX-130 and two RX-90 anthropomorphic robotic arms (Staubli, Duncan, SC). Library plates were screened starting from the lowest and proceeding to the highest concentration, and a 'double-pinning' step of the highest concentration was required to access higher concentrations of compounds. Vehicle-only plates, with DMSO being pin-transferred to the columns 5-48, were inserted uniformly at the beginning and the end of each library in order to monitor and record any shifts in the background, which can be affected by reagent dispensers or loss in enzyme activity over time. […]
On the % scale 0 is the no-effect control and ±100 the full control effect.

Structure (SMILES) | activity change, negative = substrate turnover
O=[N+]([O-])c1ccc(S(=O)(=O)N2CCN(c3nc(-c4ccccc4)nc4ccccc34)CC2)cc1 | -1.75%
Cc1cccc(-n2ccnc2SCC(=O)Nc2cc(C(F)(F)F)ccc2Cl)c1 | -2.94% [at 57.1 µM]
CN1CCN(/[N+]([O-])=N/Oc2ccc([N+](=O)[O-])cc2[N+](=O)[O-])CC1 | -6.58%
COc1cc2nc(N3CCCN(C)CC3)nc(NC(C)C)c2cc1OC | 31.6%
CN(N=O)c1ccc(C=C2c3ccccc3-c3ccccc32)cc1 | -1.85%
COc1ccc(-c2nc(=N)sn2-c2ccccc2)cc1 | -8.32%
CN(C)c1ccc(/C=C/c2c3ccccc3nc3ccccc23)cc1 | 6.6%
CN(C)c1cc2c(Nc3ccc4c(cnn4Cc4ccccc4)c3)ncnc2cn1 | -3.11% [at 57.1 µM]
CC(C)(C)n1ncc2c(=O)n(Cc3ccc(C(=O)c4ccccc4)cc3)cnc21 | -4.32%
CC(C)(C)OC(=O)N(Cc1ccco1)S(=O)(=O)c1ccccc1Br | -4.16%
CC(=O)c1ccc[n+](C(C)CCC(C)[n+]2cccc(C(C)=O)c2)c1 (stereo not drawn) | 4.01% [at 0.0914 µM]
CCOc1ccc(CCNC(=O)c2csc3c2CCCCC3)cc1 | -1.88%
CN(C(=N)N)c1ccc(/C=C2\C=Cc3ccccc32)cc1 | -3.13%
Cc1cccc(-n2ncc(C(=O)N3CCc4ccccc4C3)c2C2CCN(C(=O)OC(C)(C)C)CC2)c1 | -7.64%
Cc1cccc(NC(=O)CSc2nc3c(oc4ccccc43)c(=O)n2-c2ccc(F)cc2)c1 | -1.84%
COc1cc(CNCCSc2nnnn2C)ccc1OCc1c(F)cccc1Cl | 7.47% [at 11.4 µM]
CC1(C)Cc2ccccc2-c2c[nH]c(=O)n21 | -0.238%
O=C(c1ccc2c(=O)n(Cc3ccco3)c(=S)[nH]c2c1)N1CCCC1 | 4.46%
N#Cc1ccc[n+](CC(=O)c2ccc(F)cc2)c1 | 1.15%
Nc1ncnc2nnsc12 | 7.52% [at 0.0914 µM]
Oc1ccc(Br)cc1C1C=C(c2ccc3c(c2)OCO3)NC(c2ccc(Cl)cc2)N1 (stereo not drawn) | 6.51% [at 0.0914 µM]
COc1cc(CN(CC2CCCO2)C(=O)c2ccccc2F)cc(OC)c1OC (stereo not drawn) | -0.795%
ClC/C=C/C[n+]1ccccc1Cl | -8.25%
CCOC(=O)c1c(C)oc2ccc(N(C(=O)c3ccncc3)S(=O)(=O)c3ccc(CC)cc3)cc12 | -5.68%
CCCCC(CCCC)c1ccc(C=Nc2ccc(/C=C/c3ccnc4ccccc34)cc2)cc1 | -9.78%
COc1cc(OC)c(/C=C/c2ccnc3ccccc23)c(OC)c1 | -0.93%
CCOC(=O)c1cccc(NC(=O)c2cc(S(=O)(=O)N3CCCC(C)C3)cn2C)c1 (stereo not drawn) | 2.95% [at 57.1 µM]
O=C(Nc1ccccc1)c1ccccc1OCc1ccccc1 | -1.98%
